# Measured values taken from article PMC9838217, “Structure of SALL4 zinc finger domain reveals link between AT-rich DNA binding and Okihiro syndrome”.
# Where a chain is given by its changes, count along the chain named.
# Experiments:
# Assay in all cases: HT-SELEX; high values mean tight binding
# Details in all cases: protein: recombinant; vector His6-GST; dsDNA, one strand shown
# SALL4 ZFC4 WT (HT-SELEX) = target: T1, SALL4 ZFC4 WT (HT-SELEX) (Mus musculus, UniProt Q8BX22 870-940)
# T1 sequence: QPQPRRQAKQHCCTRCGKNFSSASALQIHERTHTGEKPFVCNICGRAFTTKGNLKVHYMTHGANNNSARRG
# Procedure, shortened: (§1)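 Binding signal is defined as the fold change of each canonical k-mer's read fraction versus the initial random library. Selections used 1 µg of purified recombinant mouse SALL4 zinc finger cluster 4 (residues 870–940) with library DNA (1.5 µg first cycle, 200 ng later) in 100 µl of 10 mM Tris–HCl pH 7.5, 50 mM NaCl, poly(dI-dC) and DTT, for 10 min at room temperature, followed by Ni2+ bead capture, washing and PCR. Up to 6 such cycles were run in triplicate before MiSeq sequencing and 6-mer scanning.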
# [1] = target: T2, SALL4 ZFC4 R900W (HT-SELEX) (Mus musculus, UniProt Q8BX22 870-940, R900W)
# T2 sequence: T1 sequence with R31W
# Procedure, shortened: as §1
# [2] = target: T3, SALL4 ZFC4 G921D (HT-SELEX) (Mus musculus, UniProt Q8BX22 870-940, G921D)
# T3 sequence: T1 sequence with G52D
# Procedure, shortened: as §1
sequence,measurement,setting,value
ATGGGA,binding signal,SALL4 ZFC4 WT (HT-SELEX),0.904 ± 0.0547 fold-change vs cycle 0
same,binding signal,[1],0.99 ± 0.053 fold-change vs cycle 0
same,binding signal,[2],0.966 ± 0.0349 fold-change vs cycle 0
AACGTA,binding signal,SALL4 ZFC4 WT (HT-SELEX),1.18 ± 0.0508 fold-change vs cycle 0
same,binding signal,[1],1.3 ± 0.0339 fold-change vs cycle 0
same,binding signal,[2],1.23 ± 0.0704 fold-change vs cycle 0
AGGTAT,binding signal,SALL4 ZFC4 WT (HT-SELEX),1.44 ± 0.0737 fold-change vs cycle 0
same,binding signal,[1],1.54 ± 0.0608 fold-change vs cycle 0
same,binding signal,[2],1.47 ± 0.0842 fold-change vs cycle 0
ACGACA,binding signal,SALL4 ZFC4 WT (HT-SELEX),0.543 ± 0.0412 fold-change vs cycle 0
same,binding signal,[1],0.639 ± 0.0243 fold-change vs cycle 0
same,binding signal,[2],0.747 ± 0.0208 fold-change vs cycle 0
CGACTA,binding signal,SALL4 ZFC4 WT (HT-SELEX),0.59 ± 0.0236 fold-change vs cycle 0
same,binding signal,[1],0.656 ± 0.0311 fold-change vs cycle 0
same,binding signal,[2],0.777 ± 0.0234 fold-change vs cycle 0
CAGTCC,binding signal,SALL4 ZFC4 WT (HT-SELEX),0.44 ± 0.0267 fold-change vs cycle 0
same,binding signal,[1],0.544 ± 0.0287 fold-change vs cycle 0
same,binding signal,[2],0.63 ± 0.0382 fold-change vs cycle 0
AAATTC,binding signal,SALL4 ZFC4 WT (HT-SELEX),1.76 ± 0.142 fold-change vs cycle 0
same,binding signal,[1],1.66 ± 0.0813 fold-change vs cycle 0
same,binding signal,[2],1.58 ± 0.109 fold-change vs cycle 0
CAGAGG,binding signal,SALL4 ZFC4 WT (HT-SELEX),0.463 ± 0.0456 fold-change vs cycle 0
same,binding signal,[1],0.548 ± 0.0393 fold-change vs cycle 0
same,binding signal,[2],0.65 ± 0.0673 fold-change vs cycle 0
ACTCCT,binding signal,SALL4 ZFC4 WT (HT-SELEX),1.01 ± 0.0205 fold-change vs cycle 0
same,binding signal,[1],1.15 ± 0.052 fold-change vs cycle 0
same,binding signal,[2],1.144 ± 0.00693 fold-change vs cycle 0
CATACG,binding signal,SALL4 ZFC4 WT (HT-SELEX),0.727 ± 0.0223 fold-change vs cycle 0
same,binding signal,[1],0.792 ± 0.0487 fold-change vs cycle 0
same,binding signal,[2],0.858 ± 0.0517 fold-change vs cycle 0
TAGGGA,binding signal,SALL4 ZFC4 WT (HT-SELEX),0.931 ± 0.0124 fold-change vs cycle 0
same,binding signal,[1],0.998 ± 0.0215 fold-change vs cycle 0
same,binding signal,[2],1.02 ± 0.0328 fold-change vs cycle 0
ATGGTA,binding signal,SALL4 ZFC4 WT (HT-SELEX),1.45 ± 0.0382 fold-change vs cycle 0
same,binding signal,[1],1.48 ± 0.0495 fold-change vs cycle 0
same,binding signal,[2],1.4 ± 0.052 fold-change vs cycle 0
CATTGG,binding signal,SALL4 ZFC4 WT (HT-SELEX),0.754 ± 0.0443 fold-change vs cycle 0
same,binding signal,[1],0.867 ± 0.0514 fold-change vs cycle 0
same,binding signal,[2],0.924 ± 0.0186 fold-change vs cycle 0
ACACCT,binding signal,SALL4 ZFC4 WT (HT-SELEX),0.834 ± 0.0401 fold-change vs cycle 0
same,binding signal,[1],0.949 ± 0.0347 fold-change vs cycle 0
same,binding signal,[2],0.979 ± 0.022 fold-change vs cycle 0
AGATCC,binding signal,SALL4 ZFC4 WT (HT-SELEX),0.821 ± 0.0254 fold-change vs cycle 0
same,binding signal,[1],0.949 ± 0.0348 fold-change vs cycle 0
same,binding signal,[2],1.045 ± 0.00383 fold-change vs cycle 0
GTCCTA,binding signal,SALL4 ZFC4 WT (HT-SELEX),0.764 ± 0.0287 fold-change vs cycle 0
same,binding signal,[1],0.905 ± 0.0413 fold-change vs cycle 0
same,binding signal,[2],0.9363 ± 0.00722 fold-change vs cycle 0
TCAGGA,binding signal,SALL4 ZFC4 WT (HT-SELEX),0.887 ± 0.0551 fold-change vs cycle 0
same,binding signal,[1],1.02 ± 0.0319 fold-change vs cycle 0
same,binding signal,[2],1.03 ± 0.0207 fold-change vs cycle 0
GAAGCC,binding signal,SALL4 ZFC4 WT (HT-SELEX),0.311 ± 0.0191 fold-change vs cycle 0
same,binding signal,[1],0.3714 ± 0.00344 fold-change vs cycle 0
same,binding signal,[2],0.514 ± 0.0635 fold-change vs cycle 0
ACACCG,binding signal,SALL4 ZFC4 WT (HT-SELEX),0.325 ± 0.0278 fold-change vs cycle 0
same,binding signal,[1],0.384 ± 0.0241 fold-change vs cycle 0
same,binding signal,[2],0.5 ± 0.0673 fold-change vs cycle 0
TAAATA,binding signal,SALL4 ZFC4 WT (HT-SELEX),3.77 ± 0.207 fold-change vs cycle 0
same,binding signal,[1],2.47 ± 0.107 fold-change vs cycle 0
same,binding signal,[2],2.11 ± 0.184 fold-change vs cycle 0
AACTCA,binding signal,SALL4 ZFC4 WT (HT-SELEX),1.37 ± 0.0562 fold-change vs cycle 0
same,binding signal,[1],1.48 ± 0.0196 fold-change vs cycle 0
same,binding signal,[2],1.4 ± 0.113 fold-change vs cycle 0
TAAACA,binding signal,SALL4 ZFC4 WT (HT-SELEX),1.9 ± 0.127 fold-change vs cycle 0
same,binding signal,[1],1.91 ± 0.125 fold-change vs cycle 0
same,binding signal,[2],1.73 ± 0.187 fold-change vs cycle 0
ATACTA,binding signal,SALL4 ZFC4 WT (HT-SELEX),2.04 ± 0.115 fold-change vs cycle 0
same,binding signal,[1],2.07 ± 0.172 fold-change vs cycle 0
same,binding signal,[2],1.84 ± 0.179 fold-change vs cycle 0
CTACAC,binding signal,SALL4 ZFC4 WT (HT-SELEX),0.733 ± 0.0291 fold-change vs cycle 0
same,binding signal,[1],0.845 ± 0.0188 fold-change vs cycle 0
same,binding signal,[2],0.893 ± 0.0116 fold-change vs cycle 0
GGAGAC,binding signal,SALL4 ZFC4 WT (HT-SELEX),0.471 ± 0.0075 fold-change vs cycle 0
same,binding signal,[1],0.574 ± 0.0262 fold-change vs cycle 0
same,binding signal,[2],0.671 ± 0.0455 fold-change vs cycle 0
CTTCAC,binding signal,SALL4 ZFC4 WT (HT-SELEX),0.856 ± 0.0564 fold-change vs cycle 0
same,binding signal,[1],1.04 ± 0.0731 fold-change vs cycle 0
same,binding signal,[2],1.03 ± 0.0678 fold-change vs cycle 0
GACCAA,binding signal,SALL4 ZFC4 WT (HT-SELEX),0.62 ± 0.021 fold-change vs cycle 0
same,binding signal,[1],0.733 ± 0.0369 fold-change vs cycle 0
same,binding signal,[2],0.845 ± 0.0391 fold-change vs cycle 0
TAATTA,binding signal,SALL4 ZFC4 WT (HT-SELEX),4.1 ± 0.33 fold-change vs cycle 0
same,binding signal,[1],2.77 ± 0.208 fold-change vs cycle 0
same,binding signal,[2],2.33 ± 0.317 fold-change vs cycle 0
CCAAGG,binding signal,SALL4 ZFC4 WT (HT-SELEX),0.457 ± 0.0202 fold-change vs cycle 0
same,binding signal,[1],0.535 ± 0.0059 fold-change vs cycle 0
same,binding signal,[2],0.642 ± 0.0371 fold-change vs cycle 0
CACTCA,binding signal,SALL4 ZFC4 WT (HT-SELEX),0.83 ± 0.0249 fold-change vs cycle 0
same,binding signal,[1],0.928 ± 0.0236 fold-change vs cycle 0
same,binding signal,[2],0.995 ± 0.0233 fold-change vs cycle 0
